Data on 40 molecules can be found in PubChem BioAssay (Tox21).

Records with an inconclusive call do not appear. Calls of active or inactive are those of the source. Calls come from the whole dose curve. Non-standard residues stand in square brackets, D forms with d. Residues, ends and D or L forms follow the SMILES beside them. *: point of attachment. Sta = CC(C)C[C@H](N)[C@@H](O)CC(=O)O; Isovaleryl = CC(C)CC(=O)*

The nature of this experiment: qHTS assay for small molecule disruptors of the mitochondrial membrane potential - cell viability (AID 720634).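 Note: human HepG2 liver cancer cells; nearly all actives have a fitted effect of over 20% in size.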 Conditions: HepG2 viability, ATP luminescence (CellTiter-Glo), 1 h; series mostly up to 83.2 µM. The source says:
U.S. Tox21 Program National Center for Advancing Translational Sciences [NCATS] NIH Chemical Genomics Center [NCGC] U.S. Environmental Protection Agency [EPA] National Institutes of Environmental Health Sciences [NIEHS] National Toxicology Program [NTP] U.S. Food and Drug Administration [FDA] Tox21 Assay Overview: Mitochondrial membrane potential (MMP), one of the parameters for mitochondrial function, is generated by mitochondrial electron transport chain that creates an electrochemical gradient by a series of redox reactions. This gradient drives the synthesis of ATP, a crucial molecule for various cellular processes. Measuring MMP in living cells is commonly used to assess the effect of chemicals on mitochondrial function; decreases in MMP can be detected using lipophilic cationic fluorescent dyes. […] The dye accumulates in the mitochondria of healthy cells as aggregates, with red fluorescence. The mitochondrial potential decreases and the dye could not accumulate in the mitochondria and remains in the cytoplasm in monomers, with green fluorescence. In addition to the mitochondrial potential assay, these cells were also used to test the cytotoxicity by determining the cell viability in the culture based on the quantitation of ATP present. The cytotoxicity was measured in the same assay well of MMP assay.
Tox21 Assay Protocol Summary: 2,000 HepG2 cells in 5 uL/well were dispensed into black, clear-bottom 1536-well plates using a Multidrop Combi (Thermo Scientific) dispenser. The assay plates were incubated for an overnight at 37 C to allow cells to attach to the wells, followed by the transfer of 23 nL compound or DMSO vehicle by a pin tool (Kalypsys). The plates were incubated for 1 hr at 37 C and 5% CO2, followed by the addition of 5 uL of 2X m-MPI dye into each well using Flying Reagent Dispenser (Aurora Discovery) and then CellTiter-Glo reagent was added at 4 uL/well and incubated 30 min at room temperature. Then luminescence intensity was quantified on a ViewLux CCD-based plate reader.
Consider `CN1CCN(C(=O)C2CCCCC2)CC1`, for which the result was inactive.
The value for `Cc1cc(C)c(C)c(C)c1` was “inactive”; that for `CN(C)c1ccncc1` was “inactive”.
Then `CC(C)OCCO`, with “inactive”.
For the molecule `CCN(CC)CC`, the molecule was called inactive.
Then `C/C(Cl)=C/CCl`, with “inactive”.
Then `CCC(=O)OCCOc1ccccc1`, with “inactive”.
Then `O=c1[nH]c(=O)c2cn[nH]c2[nH]1`, with “inactive”.
With `O=C(CCBr)N1CCN(C(=O)CCBr)CC1`, the result was inactive.
The value for `Cc1cc(C)c(N)c(Cl)c1` was “inactive”.
As to `CN(C)CCc1c[nH]c2ccc(C[C@H]3COC(=O)N3)cc12`, the outcome was inactive.
With `CC(C)(C)c1ccc(N)cc1`, the call was inactive.
Consider `O=C[C@@H](O)[C@H](O)[C@H](O)CO`, for which the molecule was called inactive.
The value for `COc1cc(OC)cc(OC)c1` was “inactive”; that for `CCCCCC(CC)OC(=O)CCCOc1ccc(Cl)cc1Cl` (stereo not given) was “inactive”; that for `CCCCN(CCCC)CCCCCCN(CCCC)CCCC` was “inactive”.
Then `COc1cnc(NS(=O)(=O)c2ccc(N)cc2)nc1`, with “inactive”; and `CC(CN1CC(=O)NC(=O)C1)N1CC(=O)NC(=O)C1` (stereo not given), with “inactive”; and `O=C(O)Cc1ccccc1Oc1ccc(Cl)cc1Cl`, with “inactive”.
In the case of `CNCCc1ccccn1`, the molecule was called inactive.
The value for `CC(C)CC(=O)N[C@H](C(=O)N[C@H](C(=O)N[C@@H](CC(C)C)[C@@H](O)CC(=O)N[C@@H](C)C(=O)N[C@@H](CC(C)C)[C@@H](O)CC(=O)O)C(C)C)C(C)C` (Isovaleryl-VV[Sta]A[Sta]-OH) was “inactive”; that for `CC(CC(=O)Cl)CC(C)(C)C` (stereo not given) was “inactive”.
Take `O=C(O)COc1ccc2ccccc2c1`: the molecule was called inactive.
`CC/C=C/CCCCCCCCCCOC(C)=O`: the outcome was inactive.
`CC(=O)Oc1ccc(C(C)=O)cc1`: the outcome was inactive.
As for `C=COCCCCO`, the outcome was inactive.
Regarding `CCCC(C)C(O)CC` (stereo not given), the result was inactive.
The value for `C[C@@H]1NC(=O)[C@@H](N)CNC(=O)[C@H](C2CCNC(N)=N2)NC(=O)/C(=C/NC(N)=O)NC(=O)[C@H](CNC(=O)C[C@@H](N)CCCN)NC1=O` (stereo not given in full) was “inactive”; that for `CCOC(=O)CC` was “inactive”; that for `C=CC(=O)CC` was “inactive”.
Regarding `CC(=O)c1c(C)cc(C(C)(C)C)cc1C`, the result was inactive.
Regarding `CC(C)C(C)C`, the outcome was inactive.
Regarding `Clc1cc(Cl)c(Cl)c(Cl)c1Cl`, the molecule was classed as inactive.
The value for `O=S(=O)(O)CC(O)CCl` (stereo not given) was “inactive”; that for `Nc1cc(S(=O)(=O)O)ccc1O` was “inactive”.
The value for `CCO/C=C1\N=C(c2ccccc2)OC1=O` was “inactive”.
With `CC(C)(O)c1ccc(C(C)(C)O)cc1`, the molecule was called inactive.
The value for `COc1cc2nc(N3CCN(C(=O)C4CCCO4)CC3)nc(N)c2cc1OC` (stereo not given) was “inactive”.
Then `C/C=C/C(=O)CCCC`, with “inactive”; and `N=C(N)N1CCc2ccccc2C1`, with “inactive”.
